Structures are written as SMILES. In all, about 2,400 compounds went through this assay and about 180 (7.5%) were called active. This is one part of a sample in which actives are shown more often than they occur.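 How the source made its calls: active means readout below zero, meaning a drop past 3 SD under the dofetilide-free negative control mean; inactive means the rest.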

Potassium voltage-gated channel subfamily KQT member 2 (Rattus norvegicus), sequence (O88943 whole entry, looked up): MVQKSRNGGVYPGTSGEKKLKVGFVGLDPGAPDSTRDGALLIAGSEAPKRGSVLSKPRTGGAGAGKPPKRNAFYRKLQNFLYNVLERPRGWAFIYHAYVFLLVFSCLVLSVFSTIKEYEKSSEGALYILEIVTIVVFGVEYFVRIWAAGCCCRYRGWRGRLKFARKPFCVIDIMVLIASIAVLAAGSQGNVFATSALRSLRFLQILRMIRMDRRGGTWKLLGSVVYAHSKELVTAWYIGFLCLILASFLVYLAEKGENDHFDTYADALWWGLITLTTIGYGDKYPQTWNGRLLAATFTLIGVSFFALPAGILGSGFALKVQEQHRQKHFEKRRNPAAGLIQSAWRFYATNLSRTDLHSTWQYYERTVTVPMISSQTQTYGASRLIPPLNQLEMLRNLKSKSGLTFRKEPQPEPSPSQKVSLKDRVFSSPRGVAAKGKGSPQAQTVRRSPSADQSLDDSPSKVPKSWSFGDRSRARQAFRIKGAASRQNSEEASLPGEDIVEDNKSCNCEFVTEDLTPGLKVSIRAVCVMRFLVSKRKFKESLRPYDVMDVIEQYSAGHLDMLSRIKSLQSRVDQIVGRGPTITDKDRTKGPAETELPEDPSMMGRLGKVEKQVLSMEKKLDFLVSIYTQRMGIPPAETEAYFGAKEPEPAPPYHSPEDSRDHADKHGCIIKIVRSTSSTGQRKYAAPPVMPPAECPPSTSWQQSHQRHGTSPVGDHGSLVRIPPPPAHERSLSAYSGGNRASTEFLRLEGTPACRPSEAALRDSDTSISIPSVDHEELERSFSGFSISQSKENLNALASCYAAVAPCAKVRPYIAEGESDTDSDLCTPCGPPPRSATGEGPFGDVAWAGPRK

The assay addresses Potassium voltage-gated channel subfamily KQT member 2 (Rattus norvegicus) (UniProt O88943). The experiment in a line: KCNQ2 blockade in CHO cells – cell-based, FluxOR thallium flux, counter-screen for hERG block protector project, confirmation (AID 1946). As to conditions: FluxOR thallium flux fluorescence, at 10 µM, active compounds read low, zero marks the 3-SD hit cutoff.
Turning to `Cn1c(=S)[nH]c2scc(-c3cccs3)c2c1=O`, the activity change vs negative control is 93.4% (inactive).

For the molecule `Cc1cc(C)cc(-n2ncc3c2CCCC3NC(=O)c2csnn2)c1` (stereo not drawn), the activity change vs negative control is -0.8% (active).

For `Cc1cccc(Cn2c(O)c(N=NC(=S)Nc3ccccc3F)c3ccccc32)c1`, the activity change vs negative control is 5.5% (inactive).

As to `CCOC(=O)c1ccc(NC(=O)Cn2nnc(-c3ccccc3)n2)cc1`, the activity change vs negative control is -3.4% (active).

Consider `CCOc1ccc(-c2cccc(NC(=O)c3ccc(Br)o3)c2)nn1`, for which the activity change vs negative control is -8.6% (active).

With `O=C(O)c1ccc(S(=O)(=O)/N=C2\C=C(Nc3ccccc3F)C(=O)c3ccccc32)cc1`, the activity change vs negative control is 31.7% (inactive).

For the molecule `CCOC(=O)c1nnn(CC(=O)Nc2cccc(F)c2)c1C(=O)OCC`, the activity change vs negative control was 14.1% (inactive).

For `CCCOc1ccc(-c2c(C(=O)N/N=C/c3ccccc3OCC)nnn2-c2nonc2N)cc1`, the activity change vs negative control was 11.7% (inactive).

Consider `Cc1ccccc1NC1=NC(=S)N(c2ccccc2)C12CCCCC2`, for which the activity change vs negative control was 39.1% (inactive).

As for `C=CCn1c(=S)[nH]c2scc(-c3cccs3)c2c1=O`, the activity change vs negative control is 121% (inactive).

`Cc1cccc(OCC(=O)NC(=S)N2CCCc3ccccc32)c1`: the activity change vs negative control was -0.9% (active).

In the case of `CN(Cc1ccccc1)C(=O)CCc1ccccc1`, the activity change vs negative control was 5.4% (inactive).

On to `O=[N+]([O-])c1ccc(-c2ccc(/C=N/n3cnnc3)o2)c(Br)c1`, for which the activity change vs negative control was 3.2% (inactive).

In the case of `CCOc1ccc(-n2cnc3sc(C)c(C)c3c2=O)cc1`, the activity change vs negative control was 3% (inactive).

Turning to `CC1(C)CC2CC(C)(CN2C(=S)NC(=O)c2ccccc2Cl)C1` (stereo not drawn), the activity change vs negative control is 37.9% (inactive).

In the case of `COCCCn1c(=S)[nH]c2c(sc3ccccc32)c1=O`, the activity change vs negative control was 12.3% (inactive).

For the molecule `O=C(CN1CCCCCC1)Nc1ccc(Oc2ccccc2)cc1`, the activity change vs negative control is 3.4% (inactive).

As for `Cc1ccc(/C=N/N2C(=O)c3ccccc3NC2c2ccc(C)cc2)cc1` (stereo not drawn), the activity change vs negative control is -1.1% (active).

With `O=C(Nc1nc2c(Br)cc(Br)cc2c(=O)s1)C1CCC1`, the activity change vs negative control is 40.8% (inactive).

`CC(C)(C)c1ccc(/C=C/C(=O)N2CCCCC2)cc1`: the activity change vs negative control was 32.8% (inactive).

On to `Cc1ccccc1OCC(=O)NNC(=O)c1ccc2c(=O)n3c(nc2c1)CCC3`, for which the activity change vs negative control is -0.9% (active).

Regarding `CCc1cc2cc(C)cc(C)c2[nH]c1=S`, the activity change vs negative control is 29.9% (inactive).

Consider `CC(C)(C)c1cc(C(=O)NNC(=O)c2ccc(Cl)cc2)no1`, for which the activity change vs negative control is 53.5% (inactive).

Turning to `CC(=O)C1=C(O)C(=O)N(c2cccnc2)C1c1ccc(Cl)cc1` (stereo not drawn), the activity change vs negative control is -2.8% (active).

With `COc1ccccc1C(=O)NNC(=O)C(=O)NCc1ccccc1`, the activity change vs negative control was 41.8% (inactive).

On to `COc1ccc(/C=C2\SC(=N)N(c3nccs3)C2=O)cc1OC`, for which the activity change vs negative control is 6.8% (inactive).

`COC(=O)Cn1c(=O)c(=O)n(CC(=O)OC)c2ccccc21`: the activity change vs negative control was -3.8% (active).

Turning to `O=C(NC(=S)N1CCCC(C(F)(F)F)C1)c1ccc(F)cc1` (stereo not drawn), the activity change vs negative control is 46.1% (inactive).

As to `C/C(=N\NC(N)=S)c1ccncc1`, the activity change vs negative control is 19.1% (inactive).

Turning to `Cc1cc(C)cc(NC(=O)CSc2nnc(CN3CCOCC3)n2C)c1`, the activity change vs negative control is 48.6% (inactive).

With `O=C(Nc1nc2c(F)cc(F)cc2s1)C1COc2ccccc2O1` (stereo not drawn), the activity change vs negative control was 3.8% (inactive).

As to `Cc1c(C(=O)NNC(=O)c2ccncc2)oc2ccc(Br)cc12`, the activity change vs negative control was -1.5% (active).

As to `O=C(NC(=S)Nc1cccc(Cl)c1N1CCCCC1)c1cccs1`, the activity change vs negative control is 1.9% (inactive).

With `O=C(Nc1ccc(-c2csc(Nc3cccc(C(F)(F)F)c3)n2)cc1)c1ccccc1`, the activity change vs negative control was -0.8% (active).

With `Fc1ccc(NC(=S)Nc2nccs2)cc1`, the activity change vs negative control was 16.4% (inactive).

As to `Cc1ccc(C2c3c(-c4ccccc4O)n[nH]c3C(=O)N2Cc2ccncc2)cc1` (stereo not drawn), the activity change vs negative control was 10.7% (inactive).

In the case of `CCOC(=O)C1=C(c2ccccc2)NC(=O)NC1c1ccc(O)c(Cl)c1` (stereo not drawn), the activity change vs negative control is 23.1% (inactive).

On to `O=C(CCc1ccccc1)Nc1nccs1`, for which the activity change vs negative control was 4.5% (inactive).

With `CC(C)OC(=O)CSc1nnc(C2CCCCC2)n1N`, the activity change vs negative control is 6% (inactive).

With `O=C(Nc1nc(-c2ccccc2)c(-c2ccccc2)o1)c1ccc(F)cc1`, the activity change vs negative control was 40.3% (inactive).

With `O=C(NCC1CCCO1)c1ccc2c(=O)n(Cc3ccco3)c(SCC(=O)N3CCCC3)nc2c1` (stereo not drawn), the activity change vs negative control is 32.7% (inactive).

Turning to `C=CCn1c(O)c(N=NC(=S)Nc2ccc(OC)cc2)c2ccccc21`, the activity change vs negative control was 39.5% (inactive).

On to `O=C(COc1ccc(Cl)cc1Cl)NC(=S)Nc1ccccc1C(=O)O`, for which the activity change vs negative control is 10.9% (inactive).

As for `S=c1nc(C2CC2)[nH]c2ccccc12`, the activity change vs negative control is 58.2% (inactive).

For `O=C(COc1ccccc1)Nc1ccc(F)cc1`, the activity change vs negative control was 0.6% (inactive).

As for `COc1ccc(-n2ncc3c2CC(C)(C)CC3NC(=O)c2cn[nH]c2)cc1` (stereo not drawn), the activity change vs negative control was 0.2% (inactive).

Regarding `COc1ccc(C(=O)CC(=O)C(=O)Nc2ccccc2C(F)(F)F)cc1`, the activity change vs negative control is 36.8% (inactive).

As to `CCOC(=O)c1c(NS(C)(=O)=O)sc2c1CCC(C)C2` (stereo not drawn), the activity change vs negative control is 40.9% (inactive).

As to `O=C(NN1C(=O)C2C(c3ccccc3)C=CC(c3ccccc3)C2C1=O)c1cccc(Br)c1` (stereo not drawn), the activity change vs negative control is 10.8% (inactive).

As for `CCOc1ccc(NC(=O)CS(=O)CC(=O)NC2CCCc3ccccc32)cc1` (stereo not drawn), the activity change vs negative control is 8.3% (inactive).

On to `CCOc1ccc(/C=C2/SC(=O)NC2=S)cc1`, for which the activity change vs negative control was 111% (inactive).

For `O=C(NC(=S)NCCc1ccc(Cl)cc1)c1ccco1`, the activity change vs negative control was 23.7% (inactive).

`S=c1[nH]c(-c2ccc(Cl)cc2)cs1`: the activity change vs negative control was 140% (inactive).

Turning to `Cc1cc(C)c2nc(NC(=O)C3CCCO3)sc2c1` (stereo not drawn), the activity change vs negative control is -2.4% (active).

In the case of `S=c1[nH]c2cc(-c3ccccc3)ccc2o1`, the activity change vs negative control is 114% (inactive).

As for `CCC(c1nnc(SCC(=O)NCCc2ccc(Cl)cc2Cl)o1)N(C)C` (stereo not drawn), the activity change vs negative control is -0.1% (active).

For the molecule `COc1ccc(OCC(=O)NNC(=O)C(=O)Nc2cc(OC)ccc2OC)cc1`, the activity change vs negative control was 38.9% (inactive).

On to `COc1ccccc1-n1cnc2cc(NS(=O)(=O)c3ccc(Br)cc3)ccc21`, for which the activity change vs negative control is -2.5% (active).

Consider `COc1ccc(C(=O)N2CCN(Cc3ccc4c(c3)OCO4)CC2)cc1[N+](=O)[O-]`, for which the activity change vs negative control is 4.4% (inactive).

For `CCOC(=O)Cc1csc(NC(=S)NC(=O)c2ccccc2Br)n1`, the activity change vs negative control was 38.6% (inactive).

In the case of `Cc1cc(OCc2ccc(C(=O)Nc3ccc(C(=O)O)cc3)o2)ccc1Cl`, the activity change vs negative control was 5.6% (inactive).

For `CS(=O)(=O)N(CCc1ccccc1)CC(=O)N1CCN(c2ccc(F)cc2)CC1`, the activity change vs negative control was 1.7% (inactive).

`C/C(=N\NC(=O)CSc1nc2ccccc2o1)c1ccc(O)cc1`: the activity change vs negative control is -1.7% (active).

On to `S=c1[nH]c2ccc(Cl)cc2s1`, for which the activity change vs negative control is 115% (inactive).

With `Cc1nc(-c2ccccc2)cn(O)c1=O`, the activity change vs negative control is 20.4% (inactive).

Consider `COc1ccc(-c2cc(C(=O)N3CCCC3)no2)cc1OC`, for which the activity change vs negative control is 24% (inactive).

On to `O=C1CC(O)(C(F)(F)F)Oc2c1ccc1ccccc21` (stereo not drawn), for which the activity change vs negative control was 49.7% (inactive).

Consider `O=C(COc1ccc(Br)cc1Br)NC(=S)N1CCCc2ccccc21`, for which the activity change vs negative control is -2.3% (active).

For `O=C1CSC(=S)N1/N=C/c1cc(Br)ccc1O`, the activity change vs negative control was 21.5% (inactive).

With `O=C(NC(=S)N1CCN(c2ccc(C(F)(F)F)cc2[N+](=O)[O-])CC1)c1cccs1`, the activity change vs negative control was 30.1% (inactive).

For `COc1cc(OC)cc(C(=O)O/N=C(\N)c2cccc(C)c2)c1`, the activity change vs negative control is 4.9% (inactive).

For the molecule `CCCOc1ccc(C(=O)NNC(=S)NC(=O)c2ccccc2)cc1`, the activity change vs negative control was -1.3% (active).

As for `O=C(NC(=S)NC1CCCc2ccccc21)c1ccco1` (stereo not drawn), the activity change vs negative control was 28.4% (inactive).

As to `CN(C)CCNc1ncnc2c1sc1nc(N3CCCC3)c3c(c12)CC(C)(C)OC3`, the activity change vs negative control is 8.8% (inactive).

Turning to `Cc1ccc(C(=O)CC(=O)c2cccc(F)c2)c(O)c1`, the activity change vs negative control was 7.2% (inactive).

Regarding `CCOC(=O)N1CCN(c2c(-c3ccc(C)c(C)c3)c(=O)c2=O)CC1`, the activity change vs negative control was 20.5% (inactive).

On to `Cn1nnnc1SCC(=O)Nc1ccccn1`, for which the activity change vs negative control was 8.7% (inactive).

For the molecule `COc1ccc(C(=O)NNC(=O)C(=O)Nc2cccc3ccccc23)cc1`, the activity change vs negative control was 80.5% (inactive).

Consider `NC(=O)c1nsc(C(=O)N(CC(=O)NCc2ccccc2)c2ccc(F)cc2)c1N`, for which the activity change vs negative control was -0.6% (active).

Regarding `CCOC(=O)CSc1nnc(NC(=O)c2ccc3c(c2)OCO3)s1`, the activity change vs negative control was 5.6% (inactive).

Regarding `O=C(C1CCN(S(=O)(=O)c2cc(Cl)ccc2Cl)CC1)N1CCOCC1`, the activity change vs negative control was 1.9% (inactive).

Consider `O=C(NC(=S)Nc1ccccc1N1CCCC1)c1ccc([N+](=O)[O-])cc1`, for which the activity change vs negative control was 21.1% (inactive).

With `O=C(NC(=S)Nc1ccccc1N1CCCC1)c1ccco1`, the activity change vs negative control is 39% (inactive).

Turning to `COc1ccc(C(=O)CC(=O)C(=O)Nc2ccccc2Cl)cc1`, the activity change vs negative control was 73.9% (inactive).

For the molecule `COC(=O)C1=C(C)NC2=C(C(=O)CCC2)C1c1ccc(-c2ccsc2C(=O)OC)o1` (stereo not drawn), the activity change vs negative control was 75.1% (inactive).

With `O=C(O)COc1ccc(NC(=O)c2ccc3c(c2)C(=O)N(C2CCCCC2)C3=O)cc1`, the activity change vs negative control was 21.1% (inactive).

With `O=C(Nc1ccsc1C(=O)O)c1ccccc1Cl`, the activity change vs negative control is 14.8% (inactive).

As for `Oc1c(Br)cc(Br)cc1CNc1cccc2cccnc12`, the activity change vs negative control was -1.8% (active).

In the case of `O=C1C(=O)N(CCN2CCOCC2)C(c2cccnc2)/C1=C(/O)c1ccc(Cl)cc1` (stereo not drawn), the activity change vs negative control was 6.1% (inactive).

With `Cc1ccc(/C(O)=C/C(=O)C(=O)NC23CC4CC(CC(C4)C2)C3)cc1`, the activity change vs negative control was 32.5% (inactive).

For the molecule `O=C(NC(=S)Nc1cccnc1)c1cc2ccccc2o1`, the activity change vs negative control is 31.9% (inactive).

Turning to `S=c1[nH]nc(-c2cccs2)n1/N=C/c1c(Cl)cccc1Cl`, the activity change vs negative control is 42.5% (inactive).

Consider `CC(C)OC(=O)c1c(NS(=O)(=O)c2ccccc2)sc2c1CCCC2`, for which the activity change vs negative control was 31% (inactive).

`Cc1ccc(C(C(=O)NC(C)(C)C)N(Cc2cccnc2)C(=O)C(=O)NC2CCCCC2)o1` (stereo not drawn): the activity change vs negative control is 14.9% (inactive).

For the molecule `COc1ccc(Cn2c(O)cc(=O)[nH]c2=O)cc1`, the activity change vs negative control was 1.4% (inactive).

Turning to `Cc1ccc(C(=O)O)cc1-c1ccc(/C=C2\SC(=O)N(CC(=O)Nc3ccccc3)C2=O)o1`, the activity change vs negative control was 1.7% (inactive).

`COC(=O)c1c(NC(=S)Nc2ccc(F)cc2[N+](=O)[O-])sc2c1CCCCC2`: the activity change vs negative control was 25.2% (inactive).

Consider `O=C(c1csc(Nc2ccccc2Cl)n1)N1CCCC1`, for which the activity change vs negative control is 0% (inactive).

For `COc1ccc(NC(=O)N2CCN(c3ccc([N+](=O)[O-])cc3)CC2)cc1OC`, the activity change vs negative control is 8.2% (inactive).

On to `O=C(NC(=S)N1CCc2ccccc21)c1ccc(Br)o1`, for which the activity change vs negative control is 41% (inactive).

Turning to `COc1ccccc1C(=O)NNC(=O)C(=O)Nc1ccc(C)c(Cl)c1`, the activity change vs negative control was 148% (inactive).

On to `O=C(COc1ccc2ccccc2c1)NNC(=O)C(=O)Nc1ccccc1`, for which the activity change vs negative control is 61.8% (inactive).

In the case of `CCOC(=O)C1=NN(C(=O)c2ccc(C)cc2)C(O)(c2ccc(Cl)cc2)C1` (stereo not drawn), the activity change vs negative control was 110% (inactive).

These data come from PubChem BioAssay AID1946 (Johns Hopkins Ion Channel Center, 2009).
